These results are taken from PubChem BioAssay AID651821 (The Scripps Research Institute Molecular Screening Center, 2012).

Out of some 370,000 compounds screened, about 4,700 (1.3%) were called active.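 How the source made its calls: active means inhibition above the plate cutoff, the mean of all test compounds on that plate plus 3 SD (cut at about 35% in these data); inactive means the rest.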 The entries come from a sample that favours actives as a whole.

The term inhibition denotes the drop in the measured response relative to a control, in per cent.

A short description of the assay: binders of r(CAG) RNA repeats, primary screen, biochemical, fluorescence (AID 651821).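 Further: 0% = DMSO alone and 100% = 100 µM mitoxantrone as full dye displacement; higher means more dye released from RNA so lower well fluorescence.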 Conditions: r(CAG) RNA repeat, TO-PRO-1 dye displacement fluorescence; at 3 µM; stronger effect = higher value.
As to `Cc1ccccc1CN1CCCCC(NC(=O)c2cccc(C#N)c2)C1=O` (stereo not drawn), the inhibition was 3.06% (inactive). With `CC(C)[C@H]1COCCS(=O)(=O)N1Cc1ccccc1-c1cccc2c1sc1ccccc12`, the inhibition was 9.63% (inactive). For `O=C(NN=Cc1ccco1)C(=O)Nc1ccc(Cl)c([N+](=O)[O-])c1` the value was 6.16% (inactive); for `COc1ccc(-c2cc3ccc(OCc4nn[nH]n4)cc3oc2=O)cc1`, 44.7% (active); for `NC(=O)c1c(Nc2nc3c(F)cccc3s2)sc2c1CCCC2`, 52.5% (active). Next, `CC(C)(C)c1ccc(S(=O)(=O)NC(=O)C2(C)CCN2C(=O)CC2CC2)cc1` (stereo not drawn): 5.41% (inactive). Next, `O=C(NC1CCC1)c1ccc(C#Cc2cccc(F)c2)c[n+]1[O-]`: 1.31% (inactive); `Cc1ccc(C2NC(C(=O)O)CS2)cc1` (stereo not drawn): 0.84% (inactive). Turning to `CNC(=O)COc1ccc(S(=O)(=O)Nc2ccccc2)cc1`, the inhibition is 0.86% (inactive). Next, `Clc1ccc(-n2c(SC/C=C/c3ccccc3)nnc2-c2ccco2)cc1`: 2.56% (inactive).

For the molecule `CCCCNC(=O)C[C@@H]1C(=O)N(CCc2ccc(Cl)cc2)C2=CCCC[C@]21C(=O)OCC`, the inhibition was 0.46% (inactive). For `COc1ccc(-n2c(SCC(=O)Nc3ccc4c(c3)OCCO4)nnc2-c2ccc(Cl)cc2)cc1` the value was 6.74% (inactive); for `O=C(CSc1nnc(-c2ccccc2)n1Cc1ccco1)Nc1ccccc1-c1ccccc1`, 5.56% (inactive); for `COC(=O)C1=C(C)N(Cc2cccc(C(F)(F)F)c2)C(=NCc2cccc(C(F)(F)F)c2)NC1c1ccccc1C(F)(F)F` (stereo not drawn), 1.52% (inactive). Next, `N#Cc1ccc(OCCCN2CCC(C(O)(c3ccccc3)c3ccccc3)CC2)c(F)c1`: -1.54% (inactive); `CO[C@@H]1[C@@H](OC(N)=O)[C@@H](O)C(Oc2ccc3c(O)c(NC(=O)c4ccc(O)c(CC=C(C)C)c4)c(=O)oc3c2C)OC1(C)C` (stereo partly drawn): 49.8% (active). Next, `O=C1CC(c2ccccc2)=NN1c1ccc([N+](=O)[O-])cc1`: 45.5% (active); `O=C(CSc1nc2ccccc2n1Cc1ccccc1)NNC(=S)Nc1ccccc1`: 31.7% (inactive).

Regarding `COc1ccc(C#CCNCc2ccc(OC)cc2OC)cc1`, the inhibition is 7.62% (inactive). Next, `Cc1cc(Br)cn2c(Cc3ccccc3C(F)(F)F)c(-c3ccc(C#N)cc3)nc12`: 7.42% (inactive); `Cc1ccc(NC(=O)CSc2sc3c(O)cc(=O)[nH]c3c2C#N)cc1C`: 40.4% (active); `O=C1Nc2cc(C(=O)N3CCN(c4ccc(F)cc4)CC3)ccc2NC1CSCc1cccc(F)c1` (stereo not drawn): 14.7% (inactive). As to `CCCCNC(=O)C[C@H]1C(=O)N(Cc2ccc(OC)cc2)C2=CCCC[C@@]21C(=O)OCC`, the inhibition is -0.31% (inactive).

Turning to `CCc1nnc(NS(=O)(=O)c2ccc(NC(=S)NC(=O)/C=C/c3cccs3)cc2)s1`, the inhibition was 83.9% (active). Turning to `COC(=O)[C@@]12CCCCC=C1N(CCc1ccc(Cl)cc1)C(=O)[C@H]2CC(=O)NCc1ccc(OC)c(OC)c1`, the inhibition is 8.28% (inactive). Next, `O=c1c(-c2ccc3c(c2)OCCO3)c(C(F)(F)F)oc2cc(O)cc(O)c12`: 22.9% (inactive); `O=C(Nc1nnc(-c2ccccc2F)s1)c1ccccc1F`: 0.79% (inactive); `COC(=O)[C@]12C[C@H](CC(=O)NCc3ccc(OC)c(OC)c3)C(=O)N(Cc3ccccc3)C1=C[C@H](C(C)C)O[C@@H]2C1CC1`: 1.35% (inactive). Consider `Cc1nnc(SCC(=O)NCc2cccs2)[nH]c1=O`, for which the inhibition is 1.73% (inactive). Next, `Cc1noc(NS(=O)(=O)c2ccc(N3CC(O)=C(c4ccccc4)C3=N)cc2)c1C`: 2.76% (inactive); `C=CC1=CCN(S(=O)(=O)C(C)(C)C)[C@@H]1CCO`: 8.95% (inactive); `COC(=O)c1ccc(NC(=O)c2ccccc2NS(=O)(=O)c2ccccc2)cc1`: 74.1% (active). For `CSC1=NN(c2ccccc2)CN(c2ccccc2)N1C` the value was 0.22% (inactive); for `O=C(NCc1cccs1)C1CCN(S(=O)(=O)c2ccccc2[N+](=O)[O-])CC1`, 7.31% (inactive); for `O=C1CC[C@@H](COc2ccc3[nH]cc(-c4ccccc4)c3c2-c2ccccc2)N1`, 6.86% (inactive). For `COc1ccc(NC(=O)N(C)C[C@@H]2OCCCC[C@@H](C)Oc3ccc(NC(=O)NC4CCCCC4)cc3C(=O)N([C@H](C)CO)C[C@@H]2C)cc1` the value was 10% (inactive).

Take `CCOc1ccc(N/C(N)=N/c2nc(C)c(C)c(=O)[nH]2)cc1`: the inhibition was 1.99% (inactive). Next, `COC(=O)c1cccc(N(C(=O)c2ccco2)C(C(=O)NC2CCCC2)c2ccco2)c1` (stereo not drawn): -6.24% (inactive); `COc1ccc(OCC(=O)Nc2nnc(-c3ccco3)s2)cc1`: 35.6% (active); `O=C(NCCc1c[nH]c2ccccc12)OCc1cn(-c2c(F)cccc2F)nn1`: 0.36% (inactive). For `CC1CCN(C(=O)c2ccccc2NC(=O)Cc2ccccc2)CC1` the value was -6.63% (inactive). Consider `O=C(N1CCOCC1)N1CC[C@H]2[C@H](CCCN2Cc2ccc(F)cc2)C1`, for which the inhibition is -0.35% (inactive). Next, `O=C(Nc1nncs1)c1ccccc1NS(=O)(=O)c1cccs1`: 36.4% (active); `Cc1nc(C(F)(F)F)ccc1C(=O)N1CCC1(C)C(=O)NS(=O)(=O)c1ccccc1` (stereo not drawn): 4.76% (inactive).

As for `COC1=C[C@H](C(=O)NCCNC(C)=O)[C@H](C)[C@@H](c2ccccc2)CC1=O`, the inhibition is 7.1% (inactive).

As to `O=C(NCc1ccccc1)[C@@H]1CCCN1C(=O)[C@H]1CCCN1C(=O)c1cccc(Cl)c1`, the inhibition is -1.13% (inactive). For `Cc1ccc(S(=O)(=O)N/N=C(\c2ccccc2)C2CC2)cc1` the value was -0.89% (inactive). Next, `CS(=O)(=O)c1ccccc1C(=O)Nc1ccc2sccc2c1`: 2.53% (inactive); `O=S(=O)(c1ccccc1)N1CCC(c2nc3ccccc3o2)CC1`: 0.56% (inactive). Next, `Cc1ccc(NC(=O)Nc2nnc(-c3ccncc3)s2)cc1`: 56.5% (active).

Consider `CCCC(=O)N1CCC1(C)C(=O)NS(=O)(=O)c1ccc(Cl)cc1` (stereo not drawn), for which the inhibition is 3.6% (inactive). Next, `Cc1nn2c(c1-c1ccccc1)N=C(c1ccco1)CC2c1ccccc1` (stereo not drawn): 11.8% (inactive).

With `COc1cc(C(=O)Nn2c(CC(C)C)nc3ccccc3c2=O)cc(OC)c1OC`, the inhibition was -4.74% (inactive).

Consider `Cc1cccc(C)c1NC(=O)C(c1ccc(C(F)(F)F)cc1)n1c(=O)c(-c2ccco2)nc2ccccc21` (stereo not drawn), for which the inhibition is 34.8% (active). Next, `O=C(CN(c1cc(C(F)(F)F)ccc1Cl)S(=O)(=O)c1ccccc1)NCc1cccnc1`: -7.03% (inactive); `CCCCCCC(=O)Nc1nc(C)c(-c2csc(Nc3cccc(OC)c3)n2)s1`: 28.5% (inactive); `CCOC(=O)c1c(-c2ccc(-c3ccccc3)cc2)csc1NC(=O)CCC(=O)O`: 43.3% (active). Next, `CCCCCC(O)c1cccc(OCc2ccc3ccccc3n2)c1` (stereo not drawn): 1.42% (inactive).
